Compound activity deposited in PubChem BioAssay by National Center for Advancing Translational Sciences (NCATS).
Cycloheximide cs – counter-screen hit for Shiga toxin inhibitors, cycloheximide. 300,000 compounds, 12% hits. max response, %. AID 2314. cell reporter, cycloheximide protein synthesis inhibition counterscreen; in the data active means max response mostly above about 13%, no sharp cut-off; inactive means mostly below about 14%; further: read at 38.3 µM for the half of the compounds with a filed dose
TbPYK inhibitor – blocks Trypanosoma brucei pyruvate kinase; 410,000 compounds, 0.12% hits; Potency, µM (titrated, usually from 76.8 µM), usual class: inhibitors; AID 624173; Q57TT1; TbPYK enzyme, Kinase-Glo Plus ATP luminescence, 45 min; further: nearly all actives have a fitted effect of over 50% in size
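TbPYK + substrate in 50 mM TEA pH 7.2, 100 mM KCl, 10 mM MgCl2, 0.05% BSA, 0.01% Tween-20; cpd pinned; ADP 130 uM final; 45 min RT; Kinase-Glo Plus 10 min; luminescence endpoint.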
Sm TGR block – blocks Schistosoma mansoni thioredoxin glutathione reductase | Q962Y6 | purified TGR, DTNB reduction, TNB absorbance 405 nm | Potency, µM (series often up to 114 µM), actives largely listed as inhibitors | 360,000 compounds, 3% hits; further: nearly all actives have a fitted effect of over 60% in size
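Kinetic colorimetric format: TGR-catalysed, NADPH-driven DTNB reduction monitored via TNB absorbance. Enzyme dispensed at 20 nM; compound exposure 15 min at room temperature before reaction start.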
Shiga inhibitor – Shiga toxin inhibition | Vero cells, Shiga toxin protein synthesis inhibition reporter | inhibition, % at 38.7 µM | 290,000 compounds, 9.2% hits | AID 2315; in the data active means inhibition mostly above about 28%, no sharp cut-off; inactive means mostly below about 43%
FBPA Giardia inh – inhibitors of Giardia lamblia fructose-1,6-bisphosphate aldolase; A8B2U2; AID 2451; Potency, µM (highest dose often 59.6 µM), usual class: inhibitors; 290,000 compounds, 0.71% hits; purified Giardia FBPA; further: nearly all actives have a fitted effect of over 55% in size
Target sequence (A8B2U2 whole entry, looked up): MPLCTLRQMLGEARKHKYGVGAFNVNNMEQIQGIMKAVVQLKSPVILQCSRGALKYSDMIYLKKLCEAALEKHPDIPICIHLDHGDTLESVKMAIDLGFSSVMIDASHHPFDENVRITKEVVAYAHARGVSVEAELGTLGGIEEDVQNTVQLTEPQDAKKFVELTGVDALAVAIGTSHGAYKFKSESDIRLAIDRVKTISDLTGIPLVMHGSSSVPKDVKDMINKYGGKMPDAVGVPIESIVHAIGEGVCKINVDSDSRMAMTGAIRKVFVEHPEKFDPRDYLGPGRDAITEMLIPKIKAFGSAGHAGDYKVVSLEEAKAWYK
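Giardia FBPA (40 nM reagent) was preincubated 10 min at RT with compound (up to 57.5 uM final), then substrate plus GAPDH/TPI/NAD/arsenate coupling system with diaphorase/resazurin was added; resorufin fluorescence (525/598 nm) was read after 20 min.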
LmPK inhibitor – LmPK (Leishmania mexicana) enzyme inhibition | 290,000 compounds, 0.37% hits | Potency, µM (highest dose often 57.5 µM), hits mostly inhibitors | purified LmPK, Kinase-Glo ATP luminescence, 1 h | AID 1721
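Pyruvate kinase activity monitored as ATP production (luciferase luminescence). Conditions: 0.1 nM enzyme, 0.5 mM PEP, 0.1 mM ADP, 1 h, RT; normalized against uninhibited and no-enzyme wells.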
Hits are given with their value; . = inactive; ? = inconclusive; / = no result given; [ ] = remark or other dose. This is one part of a sample in which hits are shown more often than they occur. Unless noted, the call rests on the fitted dose curve; in most records, active means well fitted curve in the direction sought with a large enough effect; inconclusive means small, poorly fitted or top-dose-only effect, or another doubt; inactive means no such curve, though single readings can be large; an effect the other way counts as inactive or inconclusive.

SMILES | Cycloheximide cs | TbPYK inhibitor | Sm TGR block | Shiga inhibitor | FBPA Giardia inh | LmPK inhibitor
CCOC(=O)Nc1cc(C(=O)OC)cc(C(=O)OC)c1 | . | . | . | . | . | .
COc1ccc(CNc2ncnc3ccc(-c4c(C)noc4C)cc23)cc1 | . | / | / | . | . | /
COc1ccc(Cn2c(/C=C/c3ccccc3)nc3ccccc32)cc1 | 64.8 | . | . | 82.2 | . | .
CCc1ccc(OCC(=O)NC(C)(C)C)cc1 | 23 | . | . | 44 | . | .
Cc1noc(C)c1-c1ccc2ncnc(NCc3ccccc3F)c2c1 | . | / | / | . | . | /
COc1ccc(NC(=O)Cn2c(=O)n(Cc3ccccc3)c(=O)c3oc4ccccc4c32)cc1Cl | / | . | . | / | / | /
CN(C)C(=O)COc1ccc2cc(-c3ccccc3)c(=O)oc2c1 | 25.3 | . | . | 54.5 | . | .
COc1cc(NC(=O)c2cccc(Cl)c2Cl)ccc1NC(=O)c1cc2ccccc2o1 | / | . | . | / | / | /
c1ccc(-c2ncc3c(ccc4ccccc43)n2)cc1 | 58 | . | . | 74 | . | .
CC(C)COC(=O)N1C(COCc2ccccc2)CCC=CS1(=O)=O (configuration not stated) | . | / | / | . | . | /
CC(NCc1ccc2c(c1)OCO2)C(=O)NC1CCCCC1 (configuration not stated) | . | . | . | . | . | .
COc1ccc(/C=C/C(=O)NCc2ccccn2)cc1 | 17 | . | . | 34 | . | .
O=C(Nc1ccc2nc(SCC(=O)N3CCCc4ccccc43)sc2c1)c1ccccc1 | / | . | . | / | / | /
O=C(Nc1cccnc1Cl)c1cc(-c2ccc(F)cc2)on1 | . | . | . | . | . | .
CCCNC(=O)CCc1c(C)nc2nc(C)nn2c1C | . | . | . | . | . | .
O=c1cnn(-c2ccccc2)c(-c2ccccc2)c1 | 22.9 | . | . | 62.4 | . | .
Cc1ccc(C)n1-c1sccc1C(=O)O | . | . | 40µM | . | . | .
c1ccc2c(-c3nc4ncccc4o3)cccc2c1 | 20 | . | . | . | . | .
O=C(Nc1cccc(C(F)(F)F)c1)c1cncs1 | . | . | . | . | . | .
CCOC(=O)Cc1cc(=O)n2[nH]c(-c3ccc(Cl)cc3)cc2n1 | . | . | . | . | . | .
O=C(CCS(=O)(=O)Cc1ccc(Cl)cc1)NCCc1ccccc1 | 19 | . | . | . | . | .
CC1=C(C(=O)Nc2ccccn2)C(c2ccc(Br)cc2)NC(=S)N1 (configuration not stated) | 37 | . | . | 50 | . | .
COc1ccc(OC)c(-c2nc3cc4ccccc4cc3nc2-c2ccccc2)c1 | . | . | . | . | . | .
CN1CC(C(=O)O)Cc2c1ccc1ccccc21 (configuration not stated) | . | . | 20µM | . | 9.98µM | .
COc1ccc(C(=O)NC(=S)N2CCCc3ccccc32)cc1OC | 20.9 | . | . | . | . | .
SMILES | Cycloheximide cs | TbPYK inhibitor | Sm TGR block | Shiga inhibitor | FBPA Giardia inh | LmPK inhibitor
CSc1ccccc1NC(=O)c1ccccc1 | . | . | . | . | . | .
Cc1ccc([N+](=O)[O-])cc1NC(=O)c1ccoc1C | 35.2 | . | . | 48.3 | . | .
CCC(=O)N1CCc2cc(CNC(=O)c3ccc(F)cc3)ccc21 | / | . | . | / | / | /
CCC(Cc1ccccc1)NC(=O)CCc1ccccc1 (configuration not stated) | . | . | . | . | . | .
CCN(CC)C(=O)COc1ccc2c(-c3ccccc3)cc(=O)oc2c1 | . | . | . | . | . | .
Cn1c(=O)n(C/C=C/c2ccccc2)c(=O)c2c1nc1n2CCN1c1ccccc1 | / | . | . | / | / | /
CCOC(=O)c1c(S(=O)(=O)Nc2ccc(F)cc2C)c(C)n(C)c1C | . | . | . | . | . | .
CCOC(=O)N1CCc2c(sc3c2c(=O)n(-c2ccc(F)cc2)c(=O)n3CC(=O)c2ccccc2)C1 | / | . | . | / | / | /
CC(NCc1ccc(F)cc1)C(=O)NC1CCCCC1 (configuration not stated) | 7.1 | . | . | 53 | . | .
COc1ccc(NC(=O)c2ccc(-c3ccc(C)c4ccccc34)o2)cc1 | . | . | 44.7µM | . | . | .
Cc1ccc(/C=C2/C(=O)NC(=O)N(CCc3ccc(F)cc3)C2=O)s1 | . | . | ? | . | . | .
O=C(COC(=O)C1CC1)Nc1ccc(OC(F)F)cc1 | 26 | . | . | 24 | . | .
COc1ccc(C(=O)NNC2=NS(=O)(=O)c3ccccc32)cc1OC | . | . | . | . | . | .
COc1cc(/C=N/Nc2ccc(Cl)nn2)cc(OC)c1O | . | . | . | . | . | .
O=S(=O)(c1ccc(NC(=S)NCc2cccnc2)cc1)N1CCCCC1 | . | . | 31.6µM | . | . | .
Cc1ccc(NC(=O)Cn2c(=O)n(Cc3ccc4c(c3)OCO4)c(=O)c3ccc(C(=O)NC4CCCCC4)cc32)cc1 | / | . | . | / | / | /
O=C1C2CC=CCC2C(=O)N1c1ccc(NCCc2ccc(O)cc2)c([N+](=O)[O-])c1 (configuration not stated) | 33 | . | . | 63 | . | .
Cc1cc(CN(C)C(=O)c2ccc3nc(Cc4ccccc4F)oc3c2)n[nH]1 | . | . | . | . | / | .
O=C(c1cnccn1)N1CCC2(CCN(Cc3ccncc3)CC2)CC1 | / | . | / | / | . | /
O=C(Cc1ccc(Br)cc1)Nc1ncc([N+](=O)[O-])s1 | 68 | . | . | 96 | . | .
O=C(N/N=C/C1CC2CCC1C2)c1c[nH]c2ccccc12 (configuration not stated) | 23 | . | . | . | . | .
COCc1cc(S(=O)c2ccc(Cl)cc2)nc(C)n1 (configuration not stated) | 16 | . | / | . | . | .
Cc1c(NC2(C#N)CCCC2)c(=O)n(-c2ccccc2)n1C | . | . | 40µM | . | . | .
Cc1cc(C)c(C(=O)CSc2n[nH]c(=O)n2C2CC2)cc1C | . | . | . | . | . | .
CC(NC(=O)/C=C/c1ccco1)c1nc2ccccc2n1Cc1cccc(Cl)c1 (configuration not stated) | 54 | . | 14µM | 67 | . | .
SMILES | Cycloheximide cs | TbPYK inhibitor | Sm TGR block | Shiga inhibitor | FBPA Giardia inh | LmPK inhibitor
Cn1cccc1C(=O)NC(=O)COC(=O)c1ccccc1O | 17 | . | . | . | . | .
CCC1CCC(NC(=O)Nc2cccc(OC)c2)CC1 (configuration not stated) | 52 | . | . | 64 | . | .
C(=N/Nc1nc(-c2ccccc2)cc(-c2ccccc2)n1)/c1cccnc1 | 61.4 | . | . | 68.8 | . | .
CC(C)NCc1nnc(-c2ccc(Cl)cc2)o1 | 20 | . | . | . | . | .
O=C(CCCN1CCN2CCCC2C1)c1ccc(F)cc1 (configuration not stated) | / | . | / | / | / | /
CC(=O)CCc1oc2ccc(C)cc2c1-c1ccccc1 | . | . | . | . | . | .
Cc1cc(/C=C2\SC(N)=NC2=O)c(C)n1-c1ccc(F)cc1 | 19.9 | . | . | . | . | .
CC(=O)N1c2ccc(S(=O)(=O)NCCC(=O)Nc3ccc(Br)c(C)c3)cc2CC1C (configuration not stated) | / | . | . | / | / | /
Cc1cc(-c2n[nH]c(=S)n2/N=C/c2sccc2C)n[nH]1 | . | 7.1µM | . | . | . | .
CSc1ccccc1OCc1cc(C(=O)N2CCN(C)C(c3ccccc3)C2)no1 (configuration not stated) | / | . | / | / | / | /
COc1ccc(C(=O)NCCSc2ccccn2)cc1 | 32.2 | . | . | 52.8 | . | .
